Measured values: the OligoGym collection

Each sequence was assayed against FAM73A (assay: pooled miR-30 sensor sort-seq; sequence = guide strand). Conditions: shRNA.
Further: reference of the scale not given here.

Row | Sequence | sensor-assay potency score (higher = more potent)
1 | TAATATCATCTTCATCTGCTTT | -0.807
2 | TGTACTTGAATAGCGCACCTTC | 0.381
3 | TACTGGAACAACTTGAACCTTT | 0.0533
4 | TAGCATAGTTACAAACTTGAGA | -0.258
5 | TTGAATAGCGCACCTTCTCAAA | -1.12
6 | TAGACAACTACTTGTATGCCTC | -0.255
7 | TATCTTTATCAATATCATCAGC | -1.22
8 | TTAAGTATAAGTTCTCTGGAGT | -0.00837
9 | TTTAATATCATCTTCATCTGCT | 0.76
10 | TTCTGTTTCAGCACCGACCAAC | -0.471

What follows are sequences tested against FAM75A3 in the same assay as above. Conditions: shRNA.

Row | Sequence | sensor-assay potency score (higher = more potent)
11 | TTCACTAACAACCTCCTCCATA | -0.534
12 | TGATTCGTCCTGAAGCTGCATC | -0.869
13 | AAATTCACTAACAACCTCCTCC | 0.396
14 | TTCGTCCTGAAGCTGCATCAGA | -0.939
15 | TAAACTTCTCACTCTTGTGAAT | -1.14
16 | TGGTGATTCGTCCTGAAGCTGC | -1.37

These sequences were tested against FAM89B in the same assay as above. Conditions: shRNA.

Row | Sequence | sensor-assay potency score (higher = more potent)
17 | AACATCTCCTTGCGCAGCGCGG | -1.39
18 | TTAAGGAGGCCGCTGAGGCCGC | -1.49
19 | TGACAGGACGACGCGGGCCGGC | -1.62
20 | TGGATTGACTCGTACAGGCCCC | -0.992
21 | TCCTGGATTGACTCGTACAGGC | -1.73
22 | TTGTAGTCCTGGATTGACTCGT | 0.301
23 | TGTAGTCCTGGATTGACTCGTA | -0.175
24 | ATCGGGAGGCTCCTCGTCGTCA | -1.39
25 | TCAGGTCTTGGCACAGGTGTTT | -0.832
26 | TTGCGCAGCGCGGCCAGCGCTG | -1.52
27 | TTTGTAGTCCTGGATTGACTCG | -1.36
28 | TAGTCCTGGATTGACTCGTACA | -1.39

What follows are sequences tested against FAM9C in the same assay as above. Conditions: shRNA.

Row | Sequence | sensor-assay potency score (higher = more potent)
29 | TATTTTAATTTGTTCTTCCTTT | -0.236
30 | AACATTTTTAATTCTGTTCTTT | -0.182
31 | AATATCTTCTAGCTCCTTGGTA | -0.174
32 | TTAACTAAACACTGTCATGTGG | 0.189
33 | TTACTGGATCCTTTCCTGCAAG | -1.19
34 | TAACTAAACACTGTCATGTGGT | 0.0242
35 | TAACAGGTTTTCTTTCCTCATG | -1.34
36 | ATTCTGTTCTTTATTTCGCTGC | -0.428
37 | TTTTGCAATCTTTTCAATCCTT | 0.00533
38 | TTTGCAATCTTTTCAATCCTTT | -0.0948
39 | ATCAGTTACATCTCCCTCCTTT | -0.105
